# Results taken from PubChem BioAssay (NCATS).
# Records with an inconclusive call do not appear. The source made the active and inactive calls. Unless noted, calls come from the whole dose curve; as a rule, active = well fitted curve in the direction sought with a large enough effect; inconclusive = small, poorly fitted or top-dose-only effect, or another doubt; inactive = no such curve, though single readings can be large; an effect the other way counts as inactive or inconclusive.
# Legend:
# [1] = biological target: Lysosomal acid glucosylceramidase (Homo sapiens) (UniProt P04062); assay: Glucocerebrosidase-p2 (AID 348; in the data active = potency below about 10 µM; note: potency is the fitted concentration of half-maximal effect); details: purified GBA, blue fluorogenic substrate, 40 min
# Lysosomal acid glucosylceramidase (Homo sapiens), sequence (P04062 whole entry, looked up): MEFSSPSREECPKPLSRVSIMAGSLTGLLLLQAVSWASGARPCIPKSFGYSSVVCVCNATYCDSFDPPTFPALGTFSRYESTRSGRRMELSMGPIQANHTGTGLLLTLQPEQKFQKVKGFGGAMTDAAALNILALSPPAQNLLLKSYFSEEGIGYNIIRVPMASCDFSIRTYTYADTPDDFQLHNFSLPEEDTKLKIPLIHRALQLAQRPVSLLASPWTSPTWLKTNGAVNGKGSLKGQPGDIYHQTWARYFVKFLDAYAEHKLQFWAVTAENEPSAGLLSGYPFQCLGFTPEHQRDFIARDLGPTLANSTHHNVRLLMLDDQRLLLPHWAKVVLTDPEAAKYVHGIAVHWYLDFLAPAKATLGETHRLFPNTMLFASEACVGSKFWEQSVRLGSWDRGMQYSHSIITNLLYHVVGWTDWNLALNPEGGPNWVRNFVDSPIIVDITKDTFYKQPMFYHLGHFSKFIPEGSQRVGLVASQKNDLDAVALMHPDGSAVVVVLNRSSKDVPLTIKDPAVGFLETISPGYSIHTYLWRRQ
# In short: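 Compounds titrated from 0.6 nM upwards against 0.2 nM enzyme in pH 5.9 citric acid/KH2PO4, taurocholate, tween-20; blue fluorogenic substrate 80 uM, 40 min room temperature, stopped and read Ex 365/Em 440 for AC50.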
# [2] = AP1 Signaling Pathway (AID 357; active = well fitted curve in either direction with a large enough effect, not every such curve was filed as active; note: % is set by controls: 0 for no effect and ±100 for the full control effect); details: ME-180 AP-1-bla reporter, EGF-induced, beta-lactamase ratio, 5 h; at 7.69 µM (top of the series) unless noted
# In short: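 AP-1-bla ME-180 cells with beta-lactamase reporter under AP-1 response element, stimulated with EC50 EGF; compounds titrated, 5 hours at 37 degrees Celsius. CCF4 read at 460/530 nm ratio; positive and negative modulators judged by AC50.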
# [3] = biological target: Cytochrome P450 1A2 (Homo sapiens) (UniProt P05177); assay: p450-cyp1a2 (AID 410; calls by dose curve; note: potency is the fitted concentration of half-maximal effect)
# Cytochrome P450 1A2 (Homo sapiens), sequence (P05177 whole entry, looked up): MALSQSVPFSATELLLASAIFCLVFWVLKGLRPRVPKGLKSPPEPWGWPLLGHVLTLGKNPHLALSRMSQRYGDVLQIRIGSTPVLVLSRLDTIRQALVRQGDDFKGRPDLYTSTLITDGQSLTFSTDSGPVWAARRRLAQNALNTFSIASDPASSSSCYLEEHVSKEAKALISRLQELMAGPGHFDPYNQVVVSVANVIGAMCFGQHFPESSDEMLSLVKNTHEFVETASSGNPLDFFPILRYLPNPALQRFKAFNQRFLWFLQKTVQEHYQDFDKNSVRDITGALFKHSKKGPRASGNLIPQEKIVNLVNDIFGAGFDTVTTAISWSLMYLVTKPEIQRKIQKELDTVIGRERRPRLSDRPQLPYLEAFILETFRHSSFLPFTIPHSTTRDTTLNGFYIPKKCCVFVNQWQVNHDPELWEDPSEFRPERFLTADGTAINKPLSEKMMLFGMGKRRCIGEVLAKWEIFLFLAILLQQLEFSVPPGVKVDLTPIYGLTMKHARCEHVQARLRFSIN
# In short: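 Human CYP1A2 (20nM) demethylated Luciferin-ME at its Km (100uM) in 100mM KPO4. After 10 min compound preincubation, NADPH regeneration ran the reaction 60 min at room temperature. Luciferin was read by luminescence, normalized to 57 uM furafylline.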
# [4] = Stat Signaling Pathway (AID 446; active = well fitted curve in either direction with a large enough effect, not every such curve was filed as active;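 note: ME-180 cervical cancer cells given 40 pM IL-6 alongside compound; SIE-controlled beta-lactamase reporter measured as 460/530 nm FRET emission ratio; % is set by controls: 0 for no effect and ±100 for the full control effect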)
# In short: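 IL-6/STAT signaling read in ME-180 cells via an SIE beta-lactamase reporter. Stimulus was 40 pM IL-6 (its AC50) for 5 hrs, so both activation and inhibition register.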
# [5] = biological target: Glucocorticoid receptor (Homo sapiens) (UniProt P04150); assay: GR-GFP Redistribution (AID 450;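 active = compounds whose dose series gives a full or clear partial fitted curve of increased nuclear translocation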; note: potency is the fitted concentration of half-maximal effect); details: U2OS GR-GFP nuclear translocation, laser cytometry, 2 h
# Glucocorticoid receptor (Homo sapiens), sequence (P04150 whole entry, looked up, the tested form may be a part): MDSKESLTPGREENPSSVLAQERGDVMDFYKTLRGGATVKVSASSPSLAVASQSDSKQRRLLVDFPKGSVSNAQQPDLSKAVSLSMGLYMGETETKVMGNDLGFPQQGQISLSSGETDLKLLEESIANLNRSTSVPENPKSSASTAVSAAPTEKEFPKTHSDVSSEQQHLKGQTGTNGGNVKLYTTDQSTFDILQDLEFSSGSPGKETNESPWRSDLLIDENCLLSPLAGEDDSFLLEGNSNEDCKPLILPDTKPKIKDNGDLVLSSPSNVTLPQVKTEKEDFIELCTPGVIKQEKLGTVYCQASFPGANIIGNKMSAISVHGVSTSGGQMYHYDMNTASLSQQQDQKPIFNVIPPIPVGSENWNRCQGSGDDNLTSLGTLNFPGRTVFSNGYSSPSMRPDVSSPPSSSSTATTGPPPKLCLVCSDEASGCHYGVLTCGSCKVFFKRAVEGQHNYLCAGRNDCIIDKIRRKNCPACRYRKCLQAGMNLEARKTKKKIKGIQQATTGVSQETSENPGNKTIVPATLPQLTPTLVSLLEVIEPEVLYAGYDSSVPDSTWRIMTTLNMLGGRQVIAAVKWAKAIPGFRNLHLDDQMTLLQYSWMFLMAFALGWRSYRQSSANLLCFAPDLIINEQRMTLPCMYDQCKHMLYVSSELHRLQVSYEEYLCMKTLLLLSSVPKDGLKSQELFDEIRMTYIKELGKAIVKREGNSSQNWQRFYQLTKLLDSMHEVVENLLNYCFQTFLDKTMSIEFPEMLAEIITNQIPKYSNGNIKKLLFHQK
# [6] = biological target: Glucocorticoid receptor (Homo sapiens) (UniProt P04150); assay: GR-EFC Redistribution (AID 451; calls by dose curve; note: potency is the fitted concentration of half-maximal effect); details: CHO-K1 GR-EFC translocation, beta-gal luminescence, 2 h
# In short: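 CHO-K1 cells expressing nuclear EA and GR-ED fragments of b-gal; compounds titrated up to 46 uM final, 2 h at 37 C. GR nuclear translocation read as complemented b-gal luminescence after 1 h RT detection.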
# [7] = biological target: Mitogen-activated protein kinase 10 (Mus musculus) (UniProt Q61831); assay: JNK3 AlphaScreen Assay (AID 530; active = well fitted curve in either direction with a large enough effect, not every such curve was filed as active;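 note: kinase came from lysate of stimulated human HepG2 cells; signal reports phosphorylation of biotinylated GST-cJun 1-79 at Ser73 with 10 µM ATP; % is set by controls: 0 for no effect and ±100 for the full control effect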)
# In short: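 qHTS format: compounds tested as titrations against IL-1beta/TNF-alpha-activated HepG2 lysate JNK3 with biotin-GST-cJun substrate and 10 uM ATP at room temperature. Loss of anti-phospho-cJun AlphaScreen signal indicates inhibition.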
# [8] = biological target: Cytochrome P450 3A4 (Homo sapiens) (UniProt P08684); assay: qHTS Assay for Activators of Cytochrome P450 3A4 (AID 885); note: nearly all actives have a fitted effect of over 65% in size
# Cytochrome P450 3A4 (Homo sapiens), sequence (P08684 whole entry, looked up): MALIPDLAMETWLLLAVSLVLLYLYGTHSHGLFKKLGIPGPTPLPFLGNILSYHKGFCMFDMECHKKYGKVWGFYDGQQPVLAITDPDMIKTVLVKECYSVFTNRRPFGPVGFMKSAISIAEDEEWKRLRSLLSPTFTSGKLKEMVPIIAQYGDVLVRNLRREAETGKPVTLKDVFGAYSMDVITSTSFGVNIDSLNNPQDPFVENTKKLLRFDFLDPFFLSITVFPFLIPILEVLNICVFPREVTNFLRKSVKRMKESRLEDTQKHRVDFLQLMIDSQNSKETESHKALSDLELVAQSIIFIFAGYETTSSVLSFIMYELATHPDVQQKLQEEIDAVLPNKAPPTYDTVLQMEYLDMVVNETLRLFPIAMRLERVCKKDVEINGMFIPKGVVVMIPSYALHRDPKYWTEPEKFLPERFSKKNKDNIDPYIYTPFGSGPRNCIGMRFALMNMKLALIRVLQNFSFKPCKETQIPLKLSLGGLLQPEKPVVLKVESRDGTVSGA
# In short: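 Quantitative HTS format: compounds preincubated with 20nM human CYP3A4 and Luciferin-PPXE substrate at KM, reaction started by NADPH regeneration, stopped after 60 min, luciferase luminescence read 20 min later.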
# [9] = biological target: Cytochrome P450 2D6 (Homo sapiens) (UniProt P10635); assay: qHTS Assay for Inhibitors and Substrates of Cytochrome P450 2D6 (AID 891); note: potency is the fitted concentration of half-maximal effect; nearly all actives have a fitted effect of over 60% in size
# In short: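 Human CYP2D6 (5 nM) with 30 uM Luciferin-ME EGE (at Km) in 100 mM KPO4, compound preincubated 10 min, then NADPH regeneration system for 60 min at room temperature. Luciferin read by luminescence; normalized to 1.43 uM quinidine.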
# [10] = biological target: Cytochrome P450 2C19 (Homo sapiens) (UniProt P33261); assay: qHTS Assay for Inhibitors and Substrates of Cytochrome P450 2C19 (AID 899); note: potency is the fitted concentration of half-maximal effect; nearly all actives have a fitted effect of over 60% in size
# Cytochrome P450 2C19 (Homo sapiens), sequence (P33261 whole entry, looked up): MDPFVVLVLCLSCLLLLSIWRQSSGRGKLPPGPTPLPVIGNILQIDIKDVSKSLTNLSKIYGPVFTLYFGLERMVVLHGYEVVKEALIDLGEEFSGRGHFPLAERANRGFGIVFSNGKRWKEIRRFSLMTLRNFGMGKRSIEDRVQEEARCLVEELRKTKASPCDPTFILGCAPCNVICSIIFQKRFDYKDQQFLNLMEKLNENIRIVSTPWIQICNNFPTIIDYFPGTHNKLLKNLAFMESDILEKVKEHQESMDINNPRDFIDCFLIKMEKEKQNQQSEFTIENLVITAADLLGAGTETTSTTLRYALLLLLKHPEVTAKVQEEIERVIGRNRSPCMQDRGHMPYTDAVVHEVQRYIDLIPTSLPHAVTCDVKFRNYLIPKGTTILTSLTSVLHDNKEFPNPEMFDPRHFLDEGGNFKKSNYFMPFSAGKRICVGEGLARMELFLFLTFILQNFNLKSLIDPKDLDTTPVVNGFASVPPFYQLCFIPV
# In short: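 5 nM human CYP2C19 with 10uM Luciferin-H EGE (at KM) in 50mM KPO4, compound preincubated 10 min at 37C, then NADPH regeneration for 60 min at 37C. Luciferin read by luminescence after detection reagent; normalized to 57uM ketoconazole as full inhibition.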
# [11] = biological target: Dual specificity protein kinase CLK4 (Homo sapiens) (UniProt Q9HAZ1); assay: qHTS Assay for Inhibitors of CDC-like Kinase 4 (Kinase-Glo Assay) (AID 1770); note: nearly all actives have a fitted effect of over 65% in size; note: potency is the fitted concentration of half-maximal effect
# Dual specificity protein kinase CLK4 (Homo sapiens), sequence (Q9HAZ1 whole entry, looked up): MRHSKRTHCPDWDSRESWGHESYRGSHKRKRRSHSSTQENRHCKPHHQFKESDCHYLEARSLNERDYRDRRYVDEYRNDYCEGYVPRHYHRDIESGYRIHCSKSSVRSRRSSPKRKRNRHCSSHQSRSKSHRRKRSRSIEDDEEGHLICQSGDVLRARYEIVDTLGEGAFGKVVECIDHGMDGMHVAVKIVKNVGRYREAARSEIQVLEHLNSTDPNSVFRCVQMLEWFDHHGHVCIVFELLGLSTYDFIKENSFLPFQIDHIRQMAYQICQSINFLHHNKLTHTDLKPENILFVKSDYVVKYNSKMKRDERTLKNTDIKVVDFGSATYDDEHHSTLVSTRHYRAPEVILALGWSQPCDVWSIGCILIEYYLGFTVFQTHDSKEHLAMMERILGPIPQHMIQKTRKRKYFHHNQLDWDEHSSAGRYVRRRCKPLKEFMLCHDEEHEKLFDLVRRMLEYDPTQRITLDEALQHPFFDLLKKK
# In short: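 25 nM Clk4 with 100 uM RS repeat peptide and 1 uM ATP (final) in Tris pH7.5, 10 mM MgCl2, 4.5 h at room temperature. Remaining ATP measured by Kinase-Glo luciferase luminescence.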
# [12] = biological target: Dual specificity protein kinase CLK4 (Homo sapiens) (UniProt Q9HAZ1); assay: qHTS Assay for Inhibitors of CDC-like Kinase 4 (ADP-Glo Assay) (AID 1771); note: nearly all actives have a fitted effect of over 70% in size; note: potency is the fitted concentration of half-maximal effect
# In short: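 Clk4 (25 nM) was incubated 1 hr at room temperature with 100 uM RS repeat peptide and 1 uM ATP in buffer with 2 mM MgCl2, 0.5 mM EGTA, 2.5 mM DTT. ADP formed was quantified by ADP-Glo luminescence.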
# [13] = biological target: Dual specificity protein kinase CLK4 (Homo sapiens) (UniProt Q9HAZ1); assay: qHTS Assay for Inhibitors of CDC-like Kinase 4 (ADP-FP Assay) (AID 1795);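 note: recombinant human CLK4 phosphorylating RS repeat peptide at 1 µM ATP; % is set by controls: 0 for no effect and ±100 for the full control effect; nearly all actives have a fitted effect of over 60% in size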
# In short: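 Recombinant Clk4 (6.25 nM) phosphorylated 100 uM RS repeat peptide with 1 uM ATP in 25 mM Tris pH 7.5, 10 mM MgCl2, 0.5 mM EGTA, 2.5 mM DTT, 0.01% Triton X-100 for 1 h. ADP was detected by Transcreener ADP2 competitive fluorescence polarization after 30 min at room temperature.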
# [14] = biological target: Ubiquitin carboxyl-terminal hydrolase 1 (Homo sapiens) (UniProt O94782); assay: Inhibitors of USP1/UAF1: Pilot qHTS (AID 504865); note: nearly all actives have a fitted effect of over 35% in size; note: potency is the fitted concentration of half-maximal effect
# Ubiquitin carboxyl-terminal hydrolase 1 (Homo sapiens), sequence (O94782 whole entry, looked up): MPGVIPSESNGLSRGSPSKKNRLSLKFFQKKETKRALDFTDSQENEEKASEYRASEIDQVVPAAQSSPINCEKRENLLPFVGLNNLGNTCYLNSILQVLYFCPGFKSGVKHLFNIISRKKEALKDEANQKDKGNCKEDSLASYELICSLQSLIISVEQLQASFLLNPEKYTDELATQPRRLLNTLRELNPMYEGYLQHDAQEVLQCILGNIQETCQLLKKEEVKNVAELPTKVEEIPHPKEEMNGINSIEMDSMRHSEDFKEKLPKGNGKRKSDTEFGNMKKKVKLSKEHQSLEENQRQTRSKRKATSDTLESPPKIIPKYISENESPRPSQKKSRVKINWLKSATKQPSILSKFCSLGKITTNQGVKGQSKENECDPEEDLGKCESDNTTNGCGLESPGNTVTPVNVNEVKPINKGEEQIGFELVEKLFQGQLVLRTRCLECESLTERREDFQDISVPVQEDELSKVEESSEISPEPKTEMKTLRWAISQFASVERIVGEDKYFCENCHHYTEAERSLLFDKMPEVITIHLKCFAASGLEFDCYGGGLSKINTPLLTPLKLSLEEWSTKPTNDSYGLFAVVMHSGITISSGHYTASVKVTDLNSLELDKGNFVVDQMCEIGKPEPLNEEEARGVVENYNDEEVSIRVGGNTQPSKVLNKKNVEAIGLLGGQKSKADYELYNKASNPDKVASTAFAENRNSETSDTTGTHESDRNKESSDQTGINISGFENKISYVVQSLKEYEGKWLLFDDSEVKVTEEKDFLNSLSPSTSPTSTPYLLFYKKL
# In short: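 USP1/UAF1 complex at 1 nM preincubated 15 min at room temperature with compound, then Ub-Rho substrate added at 150 nM final. Fluorescence (480/540 nm) read kinetically in 50 mM HEPES pH 7.8, 0.5 mM EDTA, 1 mM TCEP, 0.1 mg/ml BSA, 0.01% Tween-20.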
# [15] = qHTS profiling of the MIPE4 collection as inhibitors of Plasmodium falciparum (3D7) proliferation (AID 743344; call rule not given here;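 note: scaled between DMSO vehicle wells and 0.29 µM artemisinin as full inhibition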); details: P. falciparum 3D7 in erythrocytes, SYBR Green DNA fluorescence, 72 h; at 28.5 µM (top of the series)
# In short: (§1)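 Erythrocytes infected with P. falciparum (0.3% parasitemia, 2.5% hematocrit) incubated with compounds 72 h at 37 C, 5% CO2. Lysis with saponin/Triton buffer containing SYBR Green I, overnight at room temperature in the dark; DNA fluorescence (485/535 nm) normalised to 0.29 uM artemisinin and DMSO.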
# [16] = qHTS profiling of the MIPE4 collection as inhibitors of Plasmodium falciparum (DD2) proliferation (AID 743345; call rule not given here); details: P. falciparum Dd2 in erythrocytes, SYBR Green DNA, 72 h; at 28.5 µM (top of the series)
# In short: as §1
# [17] = qHTS profiling of the MIPE4 collection as inhibitors of Plasmodium falciparum (DD2) proliferation (Rep 2) (AID 743346; call rule not given here); details: P. falciparum Dd2 in erythrocytes, SYBR Green DNA, 72 h; at 28.5 µM (top of the series)
# In short: as §1
# [18] = qHTS profiling of the MIPE4 collection as inhibitors of Plasmodium falciparum (HB3) proliferation (AID 743347; call rule not given here;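 note: plate controls were DMSO vehicle wells for no effect and artemisinin wells for full effect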); details: P. falciparum HB3 in erythrocytes, SYBR Green DNA, 72 h; at 28.5 µM (top of the series)
# In short: as §1
# [19] = NCATS anti-infectives library activity on HEK293 viability as a counter-qHTS vs the C. elegans viability qHTS (AID 1745854); note: potency is the fitted concentration of half-maximal effect
# In short: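 HEK293 cells, 1500 per well, exposed 24 hr at 37C in 5% CO2 to compounds in a 1:5 titration, up to 41.7 uM final. Viability read as CellTiter-Glo luminescence after 10 min at room temperature.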
# [20] = NFAT Signaling Pathway (AID 444; active = well fitted curve in either direction with a large enough effect, not every such curve was filed as active;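 note: carbachol stimulus at about its EC50 of 1 µM final; % is set by controls: 0 for no effect and ±100 for the full control effect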); details: Jurkat NFAT-bla M1, carbachol, beta-lactamase ratio, 5 h; at 7.69 µM (top of the series) unless noted
# In short: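 Jurkat cells with NFAT-driven β-lactamase reporter and co-expressed M1 receptor, stimulated with carbachol (final 1 uM, ~EC50), compound titration, 5 h at 37 °C. CCF4 loaded 1 h at RT; 460/530 nm ratio gave %activity and AC50.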
# [21] = biological target: 3',5'-cyclic-AMP phosphodiesterase 4B (Homo sapiens) (UniProt Q07343); assay: qHTS Assay for Inhibitors of PDE-IV (AID 607; active = well fitted activation curve with a large enough effect in the main read-out, with a control signal flat, not every such curve was filed as active; note: % of control where 0% means no effect)
# 3',5'-cyclic-AMP phosphodiesterase 4B (Homo sapiens), sequence (Q07343 whole entry, looked up): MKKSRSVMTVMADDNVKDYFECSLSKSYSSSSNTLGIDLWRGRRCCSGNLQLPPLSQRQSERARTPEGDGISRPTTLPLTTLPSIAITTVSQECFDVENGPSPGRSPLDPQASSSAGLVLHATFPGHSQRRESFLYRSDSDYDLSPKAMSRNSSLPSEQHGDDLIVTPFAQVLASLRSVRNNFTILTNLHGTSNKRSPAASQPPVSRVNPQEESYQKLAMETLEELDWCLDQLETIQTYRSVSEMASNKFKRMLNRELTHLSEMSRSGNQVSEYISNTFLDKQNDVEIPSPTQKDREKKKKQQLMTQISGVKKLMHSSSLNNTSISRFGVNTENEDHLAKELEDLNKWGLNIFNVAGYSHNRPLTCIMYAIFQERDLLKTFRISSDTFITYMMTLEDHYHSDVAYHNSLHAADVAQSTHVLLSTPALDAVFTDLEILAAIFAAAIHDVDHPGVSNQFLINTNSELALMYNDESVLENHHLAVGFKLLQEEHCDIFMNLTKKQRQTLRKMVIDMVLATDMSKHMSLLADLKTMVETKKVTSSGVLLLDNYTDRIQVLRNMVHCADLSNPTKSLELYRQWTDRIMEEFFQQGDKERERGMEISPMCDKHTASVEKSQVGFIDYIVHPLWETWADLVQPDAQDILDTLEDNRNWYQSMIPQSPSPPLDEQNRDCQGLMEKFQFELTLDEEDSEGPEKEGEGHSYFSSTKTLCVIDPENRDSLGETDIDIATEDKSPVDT
# In short: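 Live HEK293 cells with a modified cyclic nucleotide-gated (CNG) channel report intracellular cAMP via membrane-potential dye fluorescence (ex 535/em 590 nm). Endogenous PDE-IV was targeted. Compounds were tested at up to 22.9 uM final; RO 20-1724 100 uM served as control.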
# [22] = qHTS Assay for Identification of Small Molecule Agonists for Hypoxia Response Element Signaling Pathway (AID 914; active = well fitted activation curve with a large enough effect in the signal ratio, with a control signal flat, not every such curve was filed as active; the % refers to the signal ratio; note: potency is the fitted concentration of half-maximal effect); details: ME-180 (cervical carcinoma) HRE-bla reporter, beta-lactamase ratio, CoCl2, 17 h; activation: stronger effect = higher value
# In short: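 HRE-bla ME-180 assay for agonist-like enhancement of an EC50 CoCl2 stimulus: 17 h at 37 degrees Celsius, CCF4 for 2.5 h, ratiometric 460/530 nm signal converted to %Activity and fitted to AC50.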
structure (smiles),measurement,setting,value
CN(Cc1ccco1)c1nc(-c2ccccc2C(F)(F)F)nc2ccccc12,Potency,[1],> 11.4 µM (inactive)
same,"activity change, negative = inhibition",[2],23.8% (inactive)
same,Potency,[3],2 µM (active)
same,outcome,[4],inactive
same,Potency,[5],> 46 µM (inactive)
same,Potency,[6],> 46 µM (inactive)
same,Potency,[7],inactive
same,outcome,[8],inactive
same,Potency,[9],7.94 µM (active)
same,Potency,[10],7.94 µM (active)
same,Potency,[11],20 µM (active)
same,Potency,[12],28.2 µM (active)
same,Potency,[13],inactive
same,Potency,[14],28.2 µM (active)
CCCCCCCCCCCCCCCCn1cc[n+](Cc2ccccc2)c1C,"parasite growth, % of DMSO control",[15],5.58%
same,"parasite growth remaining, % of DMSO control (lower = more inhibition)",[16],6.21%
same,"parasite growth, % of control (lower = inhibition)",[17],8.98%
same,"growth, % of control",[18],5.99%
same,Potency,[19],11.2 µM (active)
O=c1c(CCc2ccccc2)nc2cnc(N3CCNCC3)nc2n1-c1ccccc1,Potency,[1],> 11.4 µM (inactive)
same,"activity change, negative = inhibition",[2],-11.6% (inactive)
same,Potency,[3],15.8 µM (active)
same,"activity change, negative = inhibition",[20],6.64% (inactive)
same,outcome,[4],inactive
same,Potency,[5],> 9.22 µM (inactive)
same,Potency,[6],> 46 µM (inactive)
same,Potency,[7],inactive
same,Potency,[21],inactive
same,Potency,[11],inactive
same,Potency,[12],inactive
same,Potency,[13],inactive
same,Potency,[14],inactive
COc1cccc(-c2cncnc2NCCN2CCOCC2)c1,Potency,[1],> 11.4 µM (inactive)
same,"activity change, negative = inhibition",[2],24.4% (inactive)
same,Potency,[3],15.8 µM (active)
same,outcome,[4],inactive
same,Potency,[5],> 46 µM (inactive)
same,Potency,[6],> 46 µM (inactive)
same,Potency,[7],inactive
same,Potency,[21],inactive
same,outcome,[8],inactive
same,Potency,[22],2.51 µM (active)
same,Potency,[11],inactive
same,Potency,[12],inactive
same,Potency,[13],inactive
same,Potency,[14],inactive
